For some of these results: Results with a measured potency or affinity are listed apart.

Common to all, as to set-up: scale not given: direction of the effect not stated beside the values
Test [1] concerns the target Protein translocase subunit SecA (Escherichia coli (strain K12)) (UniProt P10408). The test can be described thus: Assay to Identify E. coli SecA ATPase Inhibitors. To be noted: 30 µM. It is filed as functional.
Test [2] deals with T1, Ubiquitin-activating enzyme e1, putative (Leishmania donovani (strain BPK282A1)) (UniProt E9BSI1).
T1 sequence (whole entry): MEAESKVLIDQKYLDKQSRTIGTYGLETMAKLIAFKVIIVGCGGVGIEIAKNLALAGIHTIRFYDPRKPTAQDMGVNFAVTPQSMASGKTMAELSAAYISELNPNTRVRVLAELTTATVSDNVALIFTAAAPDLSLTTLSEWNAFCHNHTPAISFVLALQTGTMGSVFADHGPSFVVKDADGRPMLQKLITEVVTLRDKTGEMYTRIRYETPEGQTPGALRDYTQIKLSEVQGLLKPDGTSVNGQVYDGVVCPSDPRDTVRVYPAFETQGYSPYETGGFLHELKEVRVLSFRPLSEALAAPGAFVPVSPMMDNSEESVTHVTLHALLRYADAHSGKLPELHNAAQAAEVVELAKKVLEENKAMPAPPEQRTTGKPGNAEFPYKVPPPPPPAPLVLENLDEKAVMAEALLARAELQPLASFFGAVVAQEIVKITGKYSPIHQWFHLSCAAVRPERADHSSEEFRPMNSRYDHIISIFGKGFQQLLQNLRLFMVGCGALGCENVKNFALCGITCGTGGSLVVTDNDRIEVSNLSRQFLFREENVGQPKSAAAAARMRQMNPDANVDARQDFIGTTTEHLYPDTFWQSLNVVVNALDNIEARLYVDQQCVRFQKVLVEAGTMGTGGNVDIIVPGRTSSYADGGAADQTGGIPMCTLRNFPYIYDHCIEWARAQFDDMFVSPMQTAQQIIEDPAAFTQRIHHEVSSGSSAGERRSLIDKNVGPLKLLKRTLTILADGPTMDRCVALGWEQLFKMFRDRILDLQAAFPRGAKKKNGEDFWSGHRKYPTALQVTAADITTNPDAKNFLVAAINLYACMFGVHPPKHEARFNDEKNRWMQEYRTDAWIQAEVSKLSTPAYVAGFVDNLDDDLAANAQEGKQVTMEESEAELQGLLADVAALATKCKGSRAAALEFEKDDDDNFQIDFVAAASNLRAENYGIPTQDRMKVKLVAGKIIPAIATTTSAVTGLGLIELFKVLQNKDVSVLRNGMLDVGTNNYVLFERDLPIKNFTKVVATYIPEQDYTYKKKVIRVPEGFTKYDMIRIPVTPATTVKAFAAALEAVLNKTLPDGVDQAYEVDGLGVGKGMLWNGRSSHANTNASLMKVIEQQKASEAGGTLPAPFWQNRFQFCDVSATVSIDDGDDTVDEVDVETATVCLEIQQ
The test is described as follows: Leishmania donovani Ubiquitin Activating Enzyme (LdE1). As to conditions: 30 µM. It is filed as functional.

The target in test [3] is AMP-activated protein kinase, AMPK (Homo sapiens) (UniProt P54646+O43741+P54619+Q9UGJ0+Q9Y478+Q13131+Q9UGI9). The test can be described thus: AMP-dependent Kinase enzyme assay. An in vitro enzyme assay that detects ADP turnover that is directly proportional to AMPK activity. This uses naive AMPK that is activated during the assay with MK-8722. It counts as functional. As to conditions: 30 µM.

The target of test [4] is Sialic acid-binding Ig-like lectin 9 (Homo sapiens) (UniProt Q9Y336). The test can be described thus: Hs-Siglec9 ALPHAscreen SOP 20170721. To be noted: 10 µM. Background: In Alpha technology, singlet oxygen from a donor bead excites a nearby acceptor bead.
Test [5] deals with Trypanosoma cruzi. The test can be described thus: Trypanosoma cruzi phosphomannomutase and mannose-1-phosphate guanylyltransferase assay. It is filed as functional. To be noted: 10 µM.
The target in test [6] is T2, Arginase-2, mitochondrial (Homo sapiens) (UniProt P78540).
T2 sequence (whole entry): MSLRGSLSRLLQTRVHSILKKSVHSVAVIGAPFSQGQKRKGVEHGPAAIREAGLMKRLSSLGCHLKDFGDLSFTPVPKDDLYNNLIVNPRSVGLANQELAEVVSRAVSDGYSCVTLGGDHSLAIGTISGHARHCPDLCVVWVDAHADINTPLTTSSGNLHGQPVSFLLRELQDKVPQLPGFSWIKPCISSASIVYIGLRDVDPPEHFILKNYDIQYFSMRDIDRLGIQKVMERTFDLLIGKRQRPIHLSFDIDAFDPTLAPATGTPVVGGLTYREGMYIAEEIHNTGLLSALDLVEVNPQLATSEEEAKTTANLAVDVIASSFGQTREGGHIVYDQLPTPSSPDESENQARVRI
The test can be described thus: in vitro enzyme assay to detect the production of urea directly proportional to the activity of Arginase II. Also: in the data most compounds retested in dose-response had high values. It is filed as functional. To be noted: 33.3 µM.

Test [7] has as its target T3, Proteasome subunit beta (Trypanosoma cruzi) (UniProt O96673).
T3 sequence (whole entry): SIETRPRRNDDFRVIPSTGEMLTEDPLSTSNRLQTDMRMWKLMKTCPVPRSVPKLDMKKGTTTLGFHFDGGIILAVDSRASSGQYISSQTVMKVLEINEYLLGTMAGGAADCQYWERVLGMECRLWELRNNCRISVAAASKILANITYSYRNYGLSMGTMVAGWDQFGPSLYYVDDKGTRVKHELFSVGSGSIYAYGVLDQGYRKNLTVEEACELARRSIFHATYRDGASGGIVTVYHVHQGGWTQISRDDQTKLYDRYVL
The test is described as follows: Trypanosoma cruzi proteasome chymotrypsin-like activity (TcProtChymo) assay. Also: in the data most compounds retested in dose-response had high values. It counts as functional. As to conditions: 9.37 µM.

The species named for test [8] is Homo sapiens. The test is described as follows: To identify inhibition of the IFN signalling (Jak-Stat) pathway via expression of an eGFP reporter gene under the control of an IFN-stimulated response element (ISRE) containing MxA promoter. To be noted: 30 µM. It is filed as functional.
Test [9] addresses T4, Tyrosyl-tRNA synthetase, putative (Trypanosoma cruzi (strain CL Brener)) (UniProt Q4DSP6).
T4 sequence (whole entry): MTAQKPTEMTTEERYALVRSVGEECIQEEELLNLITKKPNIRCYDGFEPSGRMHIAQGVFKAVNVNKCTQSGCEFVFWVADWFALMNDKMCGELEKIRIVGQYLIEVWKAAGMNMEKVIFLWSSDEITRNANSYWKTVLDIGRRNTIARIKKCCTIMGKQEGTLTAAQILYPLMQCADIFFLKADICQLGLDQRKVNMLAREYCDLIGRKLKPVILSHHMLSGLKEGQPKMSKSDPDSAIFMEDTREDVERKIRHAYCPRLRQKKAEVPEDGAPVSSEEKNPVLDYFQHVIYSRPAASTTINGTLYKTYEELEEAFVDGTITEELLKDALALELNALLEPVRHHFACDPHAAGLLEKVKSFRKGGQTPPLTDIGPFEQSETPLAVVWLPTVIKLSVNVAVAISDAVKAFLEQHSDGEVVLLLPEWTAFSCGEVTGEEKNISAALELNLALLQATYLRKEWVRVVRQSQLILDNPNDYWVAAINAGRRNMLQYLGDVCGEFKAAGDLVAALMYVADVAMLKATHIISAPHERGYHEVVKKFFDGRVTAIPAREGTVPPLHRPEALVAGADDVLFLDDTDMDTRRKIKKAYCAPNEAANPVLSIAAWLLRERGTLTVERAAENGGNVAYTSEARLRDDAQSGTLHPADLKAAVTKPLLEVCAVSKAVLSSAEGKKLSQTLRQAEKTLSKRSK
The test is described as follows: Trypanosoma cruzi tyrosyl tRNA synthetase (TcYRS) _High Tyrosine SOP. Also: in the data most compounds retested in dose-response had high values. It is filed as functional. As to conditions: 30 µM.

For test [10], the target named is T4, Tyrosyl-tRNA synthetase, putative (Trypanosoma cruzi (strain CL Brener)). The test is described as follows: Trypanosoma cruzi tyrosyl tRNA synthetase (TcYRS) SOP. As to conditions: 30 µM. It is filed as functional.
Test [11] deals with Chromo domain-containing protein 1 (Saccharomyces cerevisiae (strain ATCC 204508 / S288c) (Baker's yeast)) (UniProt P32657). The test can be described thus: ScCHD-1 Enzyme Inhibition Assay. Also: in the data most compounds retested in dose-response had high values. To be noted: 30 µM. It counts as functional.
Chain of Chromo domain-containing protein 1 (Saccharomyces cerevisiae (strain ATCC 204508 / S288c) (Baker's yeast)) (P32657 whole entry, the tested form may be a part): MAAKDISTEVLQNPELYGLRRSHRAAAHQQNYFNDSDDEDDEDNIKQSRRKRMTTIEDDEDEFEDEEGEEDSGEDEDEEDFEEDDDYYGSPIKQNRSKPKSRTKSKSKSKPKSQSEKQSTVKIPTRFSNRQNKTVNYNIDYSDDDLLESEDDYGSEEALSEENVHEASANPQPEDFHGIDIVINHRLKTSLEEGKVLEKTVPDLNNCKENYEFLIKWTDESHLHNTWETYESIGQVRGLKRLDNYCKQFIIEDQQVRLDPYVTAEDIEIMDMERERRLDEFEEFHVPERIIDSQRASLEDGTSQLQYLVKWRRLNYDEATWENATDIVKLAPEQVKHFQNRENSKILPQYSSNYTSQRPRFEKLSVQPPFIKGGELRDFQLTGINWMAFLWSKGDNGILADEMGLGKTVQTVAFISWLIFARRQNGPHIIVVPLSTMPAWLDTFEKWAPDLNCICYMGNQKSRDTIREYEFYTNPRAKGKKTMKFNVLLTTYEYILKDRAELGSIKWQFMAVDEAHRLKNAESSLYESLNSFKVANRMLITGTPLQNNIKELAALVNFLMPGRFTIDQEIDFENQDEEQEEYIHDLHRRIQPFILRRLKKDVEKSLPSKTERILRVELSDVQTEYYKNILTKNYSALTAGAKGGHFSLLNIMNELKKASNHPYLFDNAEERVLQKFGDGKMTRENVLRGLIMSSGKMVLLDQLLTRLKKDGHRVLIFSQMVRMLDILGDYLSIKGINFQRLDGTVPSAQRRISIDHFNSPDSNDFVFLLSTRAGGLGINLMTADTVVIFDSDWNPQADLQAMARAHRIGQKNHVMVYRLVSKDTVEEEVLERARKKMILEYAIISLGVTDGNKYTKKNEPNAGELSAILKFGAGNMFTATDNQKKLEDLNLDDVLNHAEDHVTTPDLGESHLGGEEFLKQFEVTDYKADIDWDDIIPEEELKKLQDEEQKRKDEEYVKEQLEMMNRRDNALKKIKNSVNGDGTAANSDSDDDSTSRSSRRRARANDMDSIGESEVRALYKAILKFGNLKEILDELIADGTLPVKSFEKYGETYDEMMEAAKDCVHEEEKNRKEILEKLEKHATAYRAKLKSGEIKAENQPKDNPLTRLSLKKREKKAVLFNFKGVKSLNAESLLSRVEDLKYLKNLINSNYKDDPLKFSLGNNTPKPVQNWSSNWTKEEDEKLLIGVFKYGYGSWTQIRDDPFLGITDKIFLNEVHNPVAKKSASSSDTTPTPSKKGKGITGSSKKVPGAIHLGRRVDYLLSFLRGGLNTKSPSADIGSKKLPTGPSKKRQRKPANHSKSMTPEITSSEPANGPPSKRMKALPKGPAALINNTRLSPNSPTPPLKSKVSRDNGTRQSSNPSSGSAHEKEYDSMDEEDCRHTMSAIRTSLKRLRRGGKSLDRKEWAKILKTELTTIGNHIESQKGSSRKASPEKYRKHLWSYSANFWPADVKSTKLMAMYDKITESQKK

Chain of Protein translocase subunit SecA (Escherichia coli (strain K12)) (P10408 whole entry): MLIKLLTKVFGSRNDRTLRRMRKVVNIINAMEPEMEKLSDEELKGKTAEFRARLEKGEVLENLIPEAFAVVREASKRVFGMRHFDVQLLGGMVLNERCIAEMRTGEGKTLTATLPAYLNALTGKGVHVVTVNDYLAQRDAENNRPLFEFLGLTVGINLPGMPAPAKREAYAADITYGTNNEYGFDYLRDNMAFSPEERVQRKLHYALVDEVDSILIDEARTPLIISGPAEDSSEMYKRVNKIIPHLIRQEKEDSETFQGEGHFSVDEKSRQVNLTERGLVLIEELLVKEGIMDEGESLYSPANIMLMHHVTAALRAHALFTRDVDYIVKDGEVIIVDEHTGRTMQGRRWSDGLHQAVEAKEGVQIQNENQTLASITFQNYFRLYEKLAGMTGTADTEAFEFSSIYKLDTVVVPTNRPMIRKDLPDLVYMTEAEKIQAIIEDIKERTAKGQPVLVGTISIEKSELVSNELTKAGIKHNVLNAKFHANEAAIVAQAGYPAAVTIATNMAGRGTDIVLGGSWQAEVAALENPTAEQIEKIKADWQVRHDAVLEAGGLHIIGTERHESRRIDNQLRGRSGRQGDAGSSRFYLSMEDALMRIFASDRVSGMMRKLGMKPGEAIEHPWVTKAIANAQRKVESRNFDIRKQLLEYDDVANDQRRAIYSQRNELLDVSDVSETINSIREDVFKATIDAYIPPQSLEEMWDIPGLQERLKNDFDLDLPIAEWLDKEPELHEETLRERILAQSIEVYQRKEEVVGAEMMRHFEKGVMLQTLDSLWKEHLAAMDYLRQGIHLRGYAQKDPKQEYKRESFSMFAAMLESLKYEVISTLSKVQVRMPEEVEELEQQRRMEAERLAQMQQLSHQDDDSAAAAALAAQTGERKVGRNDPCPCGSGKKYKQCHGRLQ
Chain of Sialic acid-binding Ig-like lectin 9 (Homo sapiens) (Q9Y336 whole entry): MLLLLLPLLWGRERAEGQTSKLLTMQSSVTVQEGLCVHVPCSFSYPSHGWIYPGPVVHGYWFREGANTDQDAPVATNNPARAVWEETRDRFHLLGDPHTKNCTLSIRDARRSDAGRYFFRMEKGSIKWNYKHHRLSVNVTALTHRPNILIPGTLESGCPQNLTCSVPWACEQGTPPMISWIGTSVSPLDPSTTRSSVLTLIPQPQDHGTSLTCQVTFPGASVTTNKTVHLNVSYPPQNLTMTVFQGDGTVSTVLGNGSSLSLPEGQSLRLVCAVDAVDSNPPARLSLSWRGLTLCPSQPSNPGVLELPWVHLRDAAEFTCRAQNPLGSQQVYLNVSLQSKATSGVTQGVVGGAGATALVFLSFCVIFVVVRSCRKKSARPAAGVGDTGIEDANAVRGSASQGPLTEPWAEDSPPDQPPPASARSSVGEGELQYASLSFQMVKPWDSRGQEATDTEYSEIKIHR

For the compound `O=C(CS(=O)(=O)c1ccccc1Cl)NC1CCCCNC1=O` (stereo unspecified), the Percent Effect is -6.72% in test [1]; 13% in test [2]; -4.35% in [3]; 4.43% in test [4]; 2.43% in [5]; -1.78% in [6]. Moreover, the Percent Effect in test [7] was 6.93%; in [8] it was -3.42%; in [9], 2.91%; in [10], 14.6%; in [11] it was -2.31%.
In the case of `CSCC(=O)N1CCCC(n2ccnc2C(C)C)C1` (stereo unspecified), the Percent Effect is -0.321% in test [1]; 15.8% in [2]; -1.19% in [3]; -13.5% in [4]; -6.63% in test [5]; 5.4% in test [6]. The Percent Effect is 6.01% in test [7]; -1.49% in test [8]; 8.37% in test [9]; 18.5% in test [10]; -9.2% in test [11].
Regarding `Cc1cnn(C2CCCN(C(=O)c3cn4cccnc4n3)C2)c1` (stereo unspecified), the Percent Effect in test [1] was -4.17%; in test [2], 8.11%; in test [3] it was -11.5%; in test [4], 17.1%; in test [5] it was 1.04%; in test [6], -6.01%. Besides, the Percent Effect in test [7] was 1.62%; in test [8], 7.34%; in test [9], 7.39%; in [10] it was 16.1%; in test [11] it was -12.7%.
For `CC(C(=O)N1CCCN(c2ccc(C#N)cc2)CC1)n1ccnc1` (stereo unspecified), the Percent Effect in test [1] is -5.97%; in test [2] it was 15.8%; in [3], -5.83%; in [4], -1.34%; in test [5], 3.01%; in [6] it was 6.13%. In addition, the Percent Effect was 8.52% in test [7]; -7.67% in test [8]; 8.33% in test [9]; 19.5% in [10]; -17.9% in test [11].
In the case of `CCn1nc(C)c2ncnc(NCCCN3CCOCC3)c21`, the Percent Effect in [1] was -5.99%; in test [2] it was 9.33%; in test [3] it was -3.7%; in test [4] it was 9.5%; in test [5], 0.786%; in [6], -2.64%. In addition, the Percent Effect in test [7] was 12.2%; in test [8], -4.74%; in test [9], 5.29%; in test [10], 12.8%; in test [11], -10.7%.
Take `CN(CC1CC1)C(=O)CN(Cc1cccc(O)c1)C1CCC(O)CC1` (stereo unspecified): the Percent Effect in test [1] is -0.997%; in [2], -2.7%; in test [3] it was -5.33%; in [4] it was 8.92%; in test [5] it was 1.07%; in test [6], 24.6%. Besides, the Percent Effect in test [7] worked out at 11.1%; in test [8], 12%; in test [9], 0%; in [10], 1.24%; in test [11], 0.446%.
With `CCN(CC(=O)NC)C(=O)Cc1nc(-c2ccco2)oc1C`, the Percent Effect in test [1] is -8.15%; in test [2] it was 5.33%; in test [3] it was -6.53%; in [4], 3.51%; in test [5], 0.876%; in test [6] it was 5.73%. Moreover, the Percent Effect in test [7] is 16.9%; in [8] it was 10.7%; in test [9] it was 8.2%; in test [10], 13.6%; in [11], -5.99%.
As to `c1ncn(CC2CN(Cc3csc(C4CCCC4)n3)CCO2)n1` (stereo unspecified), the Percent Effect in test [1] is -7.65%; in [2], 15.8%; in [3], -7.05%; in [4], 15.7%; in test [5], 3.46%; in [6], -1.44%. Besides, the Percent Effect was -2.79% in test [7]; 2.48% in test [8]; 4.43% in test [9]; 23.5% in test [10]; -9.07% in test [11].
On to `Cc1cnc(C)c(N2CCN(Cc3ccc(-c4cc[nH]n4)o3)CC2)n1`, for which the Percent Effect in [1] was -0.779%; in [2], 10.7%; in test [3] it was -20.1%; in test [4], 21.3%; in test [5], 5.94%; in test [6] it was 7.29%. Besides, the Percent Effect was 22.7% in test [7]; 32% in [8]; 7.1% in test [9]; 16.1% in [10]; -4.34% in test [11].
Regarding `Cc1cnn(CC2CCCN2CC(=O)N(C)CCC#N)c1` (stereo unspecified), the Percent Effect in [1] is -1.24%; in test [2], -5.41%; in test [3], -5.26%; in [4] it was 5.88%; in test [5], -0.386%; in test [6], -0.476%. In addition, the Percent Effect is 11.4% in test [7]; -14.1% in test [8]; -2.65% in test [9]; -2.44% in test [10]; 91.2% in test [11].
As for `Cn1ccc(C(=O)NC2CCC23CCN(Cc2cccnc2)CC3)c1` (stereo unspecified), the Percent Effect in test [1] is -1.54%; in [2], 2.74%; in test [3] it was 5.78%; in test [4], 0.617%; in test [5], 0%; in [6], 0.399%. Besides, the Percent Effect in test [7] was 5.39%; in test [8], 2.32%; in [9] it was -1.04%; in test [10], -3.7%; in test [11], 0.517%.
